Results taken from PubChem BioAssay AID588827 (Broad Institute, 2011).
Out of some 2,400 compounds screened, about 20 (0.8%) were called active. About 19% were inconclusive and are not listed.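 How the source made its calls: active means fitted half-maximal concentration for signal decrease at or below twice the top tested dose, in every repeat run; inconclusive means repeat runs disagree, or flat partial inhibition, or poor fit; inactive means all runs flat, wrong-direction or potency beyond limit.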 The list is a sample of the results. Entries with a potency or affinity are not part of this list.

Experiment: decrease of heat-induced HSF-1 GFP reporter, dose response, NIH3T3 R4 cells, GFP/RFP, cherry-pick, set 4 (AID 588827);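 further: 0% = neutral control wells and -100% = didemnin B at 400 nM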
Details: NIH3T3 R4 HSF-1 GFP reporter, heat shock, 48 h; series mostly up to 19.5 µM; activity change, negative = inhibition: at the top concentration

Activity change, negative = inhibition, inactive:
COc1ccc2nnc(-c3ccc(C(F)(F)F)cc3)n2n1 -29%
O=C1CCCC/C1=N\Nc1ccc(C2CCCCC2)cc1 -12.6%
COc1ccc(C(=O)C2CCCN(S(=O)(=O)c3ccccc3F)C2)c(C)c1 (stereo not given) -19.3%
Cc1cc(S(=O)(=O)N2CCN=C2c2ccccc2)c(C)cc1Cl -13.8%
COc1cc(/C=N/N=C2/C(=O)Nc3ccccc32)cc(OC)c1O -6.39%
O=C(NCc1ccco1)C(=O)NCC(c1ccco1)N1CCOCC1 (stereo not given) -10.2%
CCOC(=O)C1(CCOc2ccccc2)CCN(Cc2cccc(-n3cccn3)c2)CC1 19%
CC(=O)N/N=C(\C)CC(=O)NC(C)(C)C 6.32%
C=CCn1c(C)cc(C(=O)CSc2nnc(NC(C)C)s2)c1C -14.3%
CCCCN1CNC(=S)N(c2ccc(C(=O)OCC)cc2)C1 -9.47%
COc1ccc(-c2oc3ccccc3c2C(=O)Oc2ccccc2)cc1 0.138%
Cc1ccc(-c2nn(-c3ccccc3)cc2CN(C)C(=O)CCC(=O)O)cc1C -15.5%
O=[N+]([O-])c1cccc(-c2nnc(-c3ccccc3)o2)c1 -13.4%
Cc1ccc(C(=O)N/C(=C/c2ccco2)C(=O)Nc2cccc(C(=O)O)c2)cc1 -3.67%
Cc1cccc(OCC(=O)Nc2cccc(C(=O)NCC(C)C)c2)c1 -11.5%
COc1ccc(C2NS(=O)(=O)N=C2N)cc1 (stereo not given) -1.94%
CC(=O)C1C(=O)c2c(cccc2[N+](=O)[O-])C1=Nc1ccc(S(N)(=O)=O)cc1 (stereo not given) -10.1%
CCOC(=O)N1CCN(S(=O)(=O)c2ccc3c(c2)OCC(=O)N3)CC1 -10.4%
Cc1ccc(-c2cn(-c3ccccc3)c(=S)[nH]2)cc1C -10%
O=C(Nc1ccccc1N1CCCCC1)C1CCN(C(=O)c2ccc(Cl)cc2)CC1 -15.7%
CCOC(=O)c1c(NC(=O)CSc2nnc(-c3c[nH]c4ccccc34)n2C)sc2c1CCCC2 -23.8%
O=C(NCCCn1ccnc1)C(=O)NCC1OCCN1S(=O)(=O)c1cc(F)ccc1F (stereo not given) -8.72%
O=C(O)CCSc1nnc(-c2ccc3c(c2)OCO3)o1 1.52%
Cc1c(C(=O)c2no[n+]([O-])c2C(=O)c2cnn(C)c2C)cnn1C 12.6%
O=S(=O)(Nc1cccc(Oc2cnccn2)c1)c1ccc(F)cc1 -8.07%
CCOc1cc(/C=N/NC(=O)c2cccc(S(=O)(=O)N3CCOCC3)c2)ccc1OCC(=O)N(C)C -8.98%
Cc1ccc(-c2cc3c(N=O)c4ccccc4c-3n[nH]2)cc1 9.74%
CCCN(CCC)C(=O)CSc1nc2ccsc2c(=O)n1NC(=O)c1ccccc1 -0.911%
COc1cccc(C(c2sc3nc(C)nn3c2O)N2CCN(C(=O)c3ccco3)CC2)c1 (stereo not given) -17.6%
Cn1c(=O)c2ccccc2n(Cc2ccccc2Cl)c1=O -29.6%
O=C(CCl)NC(Cc1ccccc1)c1ccccc1 (stereo not given) 9.09%
COC(=O)c1cc(S(=O)(=O)NCCc2ccccc2)c[nH]1 -14.9%
O=C(CCl)N=c1sccn1Cc1ccc(Cl)cc1Cl -29.8%
Cc1ccc(S(=O)(=O)N2CCN(CC(=O)N/N=C\c3ccncc3)CC2)cc1 -9.13%
O=C(O)c1ccc2nc(-c3ccccc3)sc2c1 -4.16%
Cn1c(=O)c2c(SCC(=O)N3CCCc4ccccc43)nc(C3CC3)nc2n(C)c1=O -16.5%
Cc1ccc(C)c(NC(=O)COc2coc(CN3CCc4ccccc4C3)cc2=O)c1 -27.9%
Cc1ccc2[nH]c(=O)c(CN(C(=O)c3cccc([N+](=O)[O-])c3)C(C)C)cc2c1 -24.7%
O=C(Nc1ccc(S(=O)(=O)N2CCOCC2)cc1)c1ccc(Cl)cc1Cl -21.7%
COC(=O)c1nn(-c2ccc3c(c2)CCN3C(C)=O)cc1O 21.1%
Cc1cc(C)c2[nH]c(=O)c(C(c3nnnn3CC3CCCO3)N3CCC(C)CC3)cc2c1 (stereo not given) -26.5%
N=C(N)SCc1ccccc1Cl 19.3%
COc1ccc(C(=O)NCc2nnc(SCC(=O)N3CCC(C)CC3)o2)cc1OC -11.6%
O=C(Cn1nc2ccccc2n1)N/N=C/c1cc([N+](=O)[O-])ccc1O 6%
O=C(Oc1ccccc1Cl)c1ccc(-n2cncn2)nc1 -8.84%
COc1ccc(S(=O)(=O)N2CCCCCC2)cc1C(=O)OCC(=O)NC(C)(C)C -11.8%
Nc1ccccc1-c1nc2ccccc2s1 -7.02%
COc1ccc(S(=O)(=O)N2CCCC2)cc1C(C)C -16.1%
O=C(N1CCCCC1)N1CCN(S(=O)(=O)c2ccccc2)CC1 -11.3%
Cc1nc2sccn2c(=O)c1S(=O)(=O)Nc1ccc(N2CCOCC2)c(Cl)c1 -25.3%
COC(=O)c1cccc(NC(=O)CN2CCN(Cc3ccccc3)CC2)c1 2.65%
CN1CCc2c(sc(/N=C/c3cc(C(C)(C)C)ccc3O)c2C#N)C1 3.37%
COc1ccc2[nH]c3c(=O)n(CCCN4CCOCC4)cnc3c2c1 -12.4%
CCO/C(C)=C1/SC(=S)NC1=O 3.62%
c1ccc(OCCSc2nc3ccccc3o2)cc1 -18%
COc1cc(NC(=O)c2cc(C)nc3ccccc23)cc(OC)c1 -25.1%
COc1cccc(C(=O)c2c[nH]c(C(=O)NCc3ccco3)c2)c1 -5.49%
COc1ccc(CNC(=O)c2cnc3scc(C)n3c2=O)cc1 -20.1%
COc1ccc(Cl)cc1C(=O)NCC(=O)OCc1ccccc1 8.73%
O=C(CCNC(=O)c1ccc(Cl)cc1)Nc1ncccc1O -4.94%
CCCCOC(=O)CSCC(=O)Nc1cc(C)on1 2.2%
CCN(CC)S(=O)(=O)c1ccc2c(c1)c(=O)c(C(=O)NCc1ccco1)cn2C -6.4%
CC(=O)N(c1ccc2oc(=O)sc2c1)S(=O)(=O)c1ccc(C(=O)O)cc1 -1.71%
CCOC(=O)c1cc(S(=O)(=O)N2CCc3ccccc32)cn1C -12.5%
Fc1ccccc1N1CCN(Cc2cc(-c3ccccc3)on2)CC1 -10.8%
CCc1ccccc1NC(=O)CSc1nnc(-c2ccncc2)o1 -11.8%
COCCNC(=O)C(OC(=O)c1cccs1)c1ccccc1 (stereo not given) 2.58%
COc1ccc(CCNC(=O)CN(c2ccc(OC)c(OC)c2)S(C)(=O)=O)cc1OC -22.4%
CCC(NC(=S)NCc1ccccc1)C(=O)O (stereo not given) 29.3%
CCOCCn1c(SCC(=O)OCc2ccccc2)nc2c1c(=O)[nH]c(=O)n2C -11.3%
CC(C)c1nc2ccccc2c2nnc(SCC(=O)NCc3ccco3)n12 -7.5%
CC(=O)Nc1ccc(-c2cn3c(n2)SCC3)cc1 -4.99%
CC1(C)Cc2nc3[nH]c(=S)n(-c4ccccc4)c(=O)c3cc2CO1 -13.3%
Cc1ccc(S(=O)(=O)c2ccc(Oc3ccccc3)cc2)cc1 -11%
CC1CCCN(c2ncnc3c2cnn3-c2ccc(Cl)cc2)C1 (stereo not given) -10.3%
COc1ccc(Cn2nnnc2C(c2cc3cccc(C)c3[nH]c2=O)N2CCN(C)CC2)cc1 (stereo not given) 7.29%
CC(C)c1ccc(NC(=O)N(CCc2nc3ccccc3[nH]2)C2CCCC2)cc1 78.7%
CCCS(=O)(=O)N1CCc2cc(OC)c(OC)cc2C1 -3.49%
CCC(Sc1nc2cc(OC)c(OC)cc2c(=O)n1CCc1ccc(S(N)(=O)=O)cc1)C(=O)NCCOC (stereo not given) 16.7%
O=C(N/N=C/c1ccccn1)c1ccc([N+](=O)[O-])cc1 -24.2%
CN(C)c1ccc(CNc2ccc3c(c2)ncn3C(C)(C)C)cc1 -15.9%
COc1cccc(-n2nc(-c3ccnn3-c3cccc(Cl)c3)c(=O)n(C)c2=O)c1 -21.5%
CCOC(=O)c1cc2sccc2n1CC(=O)Nc1ccc(OC)cc1 -14.8%
Cc1cccc(-c2ocnc2C(=O)N2CCN(C(=O)c3cccs3)CC2)c1 -4.21%
CCOC(=O)c1c(C)nc2c(C)cccn12 -16.6%
CC(C)(C)C(=O)OCc1nc(-c2ccc3c(c2)OCCO3)cs1 9.21%
Cc1nn(C(C)(C)C)c(C)c1/C=N/OC(=O)Nc1ccc(Cl)c(Cl)c1 -12.2%
Nc1nc(CSC(=S)N2CCCCC2)nc(Nc2ccccc2)n1 -2.27%
NS(=O)(=O)c1ccc(NC2=CC(=O)C(=O)c3ccccc32)cc1 -43.6%
Cn1c(NC(=O)c2ccccc2NC(=O)C(C)(C)C)nc2ccccc21 -22.4%
